From PubChem BioAssay
Compounds with a hit are over-represented: about 2.9% of the library has one in this group of screens.
ADAM17 inh = inhibits human ADAM17 | P78536 | recombinant ADAM17, EDANS/DABCYL FRET peptide cleavage | inhibition, % at 6.95 µM | 0.83% of 370,000 active | AID 720648;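 active = inhibition above the mean of compounds lying between control limits plus 3 SD, set per campaign, cut at about 8.5% in these data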;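 note: 0% = DMSO-only wells as the low control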
Target sequence (P78536 215-824 limits assumed): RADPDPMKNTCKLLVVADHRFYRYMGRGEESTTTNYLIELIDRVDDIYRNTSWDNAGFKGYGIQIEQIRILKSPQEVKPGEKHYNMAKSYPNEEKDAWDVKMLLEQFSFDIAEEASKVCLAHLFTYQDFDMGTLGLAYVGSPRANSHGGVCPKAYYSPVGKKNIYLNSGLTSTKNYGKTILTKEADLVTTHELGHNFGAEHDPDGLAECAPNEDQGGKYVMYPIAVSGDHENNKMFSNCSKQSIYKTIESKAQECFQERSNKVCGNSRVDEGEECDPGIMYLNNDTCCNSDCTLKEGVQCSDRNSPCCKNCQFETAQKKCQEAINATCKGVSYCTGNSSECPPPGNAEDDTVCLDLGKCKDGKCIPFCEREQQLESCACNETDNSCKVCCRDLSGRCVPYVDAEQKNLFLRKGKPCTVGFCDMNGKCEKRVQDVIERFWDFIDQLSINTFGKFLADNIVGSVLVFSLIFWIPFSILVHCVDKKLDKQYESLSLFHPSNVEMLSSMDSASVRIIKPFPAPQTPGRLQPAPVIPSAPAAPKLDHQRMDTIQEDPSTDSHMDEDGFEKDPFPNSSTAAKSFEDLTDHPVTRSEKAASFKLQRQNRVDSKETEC
PLCg1 inh = PLC-gamma1 (human) inhibition, primary screen | P19174 | purified PLC-gamma1, fluorogenic substrate, fluorescence | inhibition, % at 12.2 µM | 0.84% of 370,000 active; in the data active = inhibition above about 9.5%
proKLK7 act = proKLK7 (human) activation, primary screen; activation, % at 7 µM; purified proKLK7, EDANS-DABCYL substrate fluorescence; 100% is mature enzyme control, 0% vehicle; 0.9% of 370,000 active; P49862;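 active = activation above the mean of all tested compounds plus 3 SD, computed per campaign excluding outliers beyond control limits, cut at about 13% in these data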
ADAM10 inh = inhibitors of human ADAM10; O14672; recombinant ADAM10, EDANS/DABCYL FRET peptide cleavage, 3 h; 0.62% of 370,000 active; inhibition, % at 7 µM;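 active = inhibition above a per-campaign cutoff equal to the mean of compounds falling between control-based bounds plus 3 SD, cut at about 20% in these data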;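 note: 0% = DMSO wells while the 100% control is not disclosed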
PLC-beta3 inh = blocks human PLC-beta3 enzyme activity | inhibition, % at 12.2 µM | Purified PLC-beta3, fluorogenic substrate, fluorescence | AID 720704 | 0.18% of 370,000 active; in the data active = inhibition above about 11%;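 note: 0% = median of compound wells on plate and 100% = full blocker control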
KLK7 act conf = proKLK7 activation, confirmation; purified proKLK7, EDANS-DABCYL substrate fluorescence; scaled: vehicle 0, mature enzyme 100; activation, % at 7 µM; 68% of 3,200 active; shares compounds with proKLK7 act;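 active = activation, as change over the incubation, above the mean of all tested compounds plus 3 SD, cut at about 13% in these data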
EDANS interfere = optically interferes with EDANS-DABCYL signal, flagging KLK7 hits; shares compounds with proKLK7 act; activation, % at 7 µM; 80% of 3,200 active; AID 686952; EDANS-DABCYL substrate fluorescence interference, no enzyme, 4 h; solvent 0%, active enzyme control 100%;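 active = activation above the all-compound mean plus 3 SD, ignoring values outside control-based bounds, cut at about 4.8% in these data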;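 note: value is the 4 h activation minus the activation read at time zero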
K7 EDANS ctr = optically interferes with EDANS-DABCYL fluorescence, kallikrein-7 activator counter-screen. EDANS-DABCYL peptide fluorescence interference, no enzyme. EC50, µM. AID 720493. 20% of 250 active. shares compounds with proKLK7 act;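 active = compounds that raise the fluorescence signal in this interference counterscreen, with EC50 at or below 10 µM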;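 note: intact quenched peptide substrate alone read at 355 nm excitation and 520 nm emission; signal is fluorescence gain from T0 to T4 after four hours at room temperature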
Starred values were filed as active, the others as inactive; i = inactive; / = no result shown.

SMILES	ADAM17 inh	PLCg1 inh	proKLK7 act	ADAM10 inh	PLC-beta3 inh	KLK7 act conf	EDANS interfere	others
CCN1CCN(Cc2c(O)ccc3c2O/C(=C\c2ccc(C)cc2)C3=O)CC1	-56	i	44*	-165	i	18*	7.1*	K7 EDANS ctr=>70
C=CCN1[C@@H](C)COc2cccc(N3CCSCC3)c2S1(=O)=O	2	1	-1	6	-2	/	/
C=CCNC(=O)c1ccsc1N	-19	-16	1	-44	-22	/	/
NS(=O)(=O)c1ccc(NC(=O)CSc2nc3ccccc3c(=O)n2-c2ccc(Br)cc2)cc1	-1	1	0	17	0	/	/
Cc1nn(-c2ccccc2)c2nc(N)c(C(N)=O)cc12	-264	-388	14*	i	-488	15*	17*
Cc1c(C(C)(C)O)[nH]c2cc(C(F)(F)F)ccc12	-3	0	0	5	-1	/	/
Cc1cc(NCC2CCCO2)n2c(nc3ccccc32)c1C#N (stereo not given)	-305	-464	16*	i	i	44*	34*
CCCCOCCCNC(=O)C[C@H]1C[C@@]2(C(=O)OC)C(=C[C@H](C(C)C)O[C@@H]2C2CC2)N(CCc2ccc(OC)c(OC)c2)C1=O	-2	-1	-1	-1	1	/	/
CNc1cnc(-c2cccc(C(=O)N3CCOCC3)c2)cn1	-354	-143	14*	i	-191	15*	20*
COc1ccc(-c2csc(-c3ccc(C(=O)O)cc3)n2)cc1	-133	-380	22*	-479	-406	35*	53*
CCCOc1ccc2c(CC)cc(=O)oc2c1C	-70	-6	0	-229	-22	/	/
COC(=O)COc1ccc(-c2ccc(F)cc2)cc1C=O	-23	-136	13*	-72	-162	-26	-30
CN(C)CCNS(=O)(=O)c1ccc2c3c(cccc13)C(=O)N2	-422	i	155*	i	i	68*	57*	K7 EDANS ctr=2.1*
COc1ccc(-c2cc(C(=O)OCC(=O)NC3CC3)c3ccccc3n2)cc1	-92	i	16*	-312	i	11	9.7*
CNC(=S)NNC(=O)c1cccn(Cc2ccc(Cl)c(Cl)c2)c1=O	-55	-21	21*	-319	-27	31*	34*
Cc1cc(N2CCN(C)CC2)nc2ccc(NC(=O)c3ccc4c(c3)OCO4)cc12	-1	-19	19*	-7	-27	7	6.9*
COC(=O)C1=C(C)N(Cc2cccc(C(F)(F)F)c2)C(=NCc2cccc(C(F)(F)F)c2)NC1c1ccc(Cl)cc1 (stereo not given)	0	6	0	-3	6	/	/
Cc1cc(C)nc(N2CCN(C(=O)CSc3nc4ccccc4nc3N3CC(C)OC(C)C3)CC2)n1 (stereo not given)	0	-2	-1	-2	-3	/	/
O=c1c2cc(N3CCOCC3)ccc2[nH]c(=S)n1CC1CCCO1 (stereo not given)	-48	i	32*	-120	i	-16	4.7*
CCc1nnc(N2C(=N)SCC2=O)s1	-2	0	1	7	-1	/	/
CCOC(=O)C1CCN(C(=O)c2cc3c(=O)n4ccccc4nc3n2C)CC1	i	i	78*	i	i	64*	64*
Cc1ccc(S(=O)(=O)c2c(N)n(NC(=O)C3CC3)c3nc4ccccc4nc23)cc1	i	i	37*	i	i	11	4.1*
CCOc1ccc(-c2cc(C(=O)NCCCN3CCN(CC)CC3)c3ccccc3n2)cc1	-385	i	57*	i	i	-17	-20
CCCCc1cc(=O)oc2cc(O)ccc12	i	i	56*	i	i	79*	78*
COc1nc(-c2ccccc2)c2cc(C)ccc2n1	-213	-348	13*	i	-407	-2	2
SMILES	ADAM17 inh	PLCg1 inh	proKLK7 act	ADAM10 inh	PLC-beta3 inh	KLK7 act conf	EDANS interfere	others
CN(C)c1ccc(-c2nc3ncc(Cl)cc3[nH]2)cc1	i	i	17*	i	i	-3	12*
O=C(COC(=O)COc1ccc(Cl)cc1)NCc1cccs1	-4	-2	0	-5	3	/	/
O=[N+]([O-])c1cccc(-c2nn(-c3ccccc3)cc2CO)c1	2	3	0	13	3	/	/
O=C(COC(=O)c1ccccc1NCCO)NCC1CCCCC1	-440	-405	21*	i	i	5	5.2*
O=c1oc2cc(O)ccc2cc1S(=O)(=O)c1ccccc1	i	i	38*	i	i	73*	67*
CC1CCC2(CCC(=O)N2CCCO)CC1 (stereo not given)	-2	0	-1	-5	1	/	/
NC(=O)c1cccc2cc3ccccc3cc12	-447	i	53*	i	i	65*	72*
COc1ccc2oc(=O)c(C(=O)N3CCN(C(=O)c4ccccc4)CC3)cc2c1	-211	i	21*	i	i	25*	16*	K7 EDANS ctr=>70
CC(=O)Oc1ccc2c(C)cc(=O)[nH]c2c1	-139	-209	179*	-434	-240	343*	302*
C=CCN1C[C@@H](COCc2ccccc2)Oc2cc(F)ccc2S1(=O)=O	2	-1	1	3	1	/	/
CCc1c(-c2ccccc2)nc2nc(C)c(C)nn12	-27	-230	15*	-102	-296	-4	0
O=C(NC1CCN(C(=S)Nc2ccccc2)CC1)C1CCCCC1	-1	0	-1	-4	1	/	/
O=c1nc2n(Cc3ccccc3)c3ccccc3cc-2c(=O)[nH]1	-136	-156	8	-495	-199	/	/
CCc1ccccc1N(C)S(=O)(=O)c1ccc(-c2cc(C)no2)s1	6	3	0	17	-10	/	/
COc1ccc(-c2cc(C(=O)NCc3cccc(C(F)(F)F)c3)[nH]n2)c(C)c1	9	0	0	13	-27	/	/
